Compound activity from PubChem BioAssay.
TSG101-PTAP inh – blocks PTAP/TSG101 interaction to inhibit HIV-1 budding | Potency, µM (highest dose often 115 µM), for the others: at the highest dose activity change, negative = inhibition, most hits filed as inhibitors | Q99816 | 340,000 tested, under 10 active | AID 493005 | Fluorescence polarization, FITC-PTAP peptide / Tsg101 binding; active = well fitted inhibition curve with a large enough effect in the main read-out, with a control signal flat, not every such curve was filed as active; inconclusive = small, poorly fitted or top-dose-only effect, or effect the other way, or a change in a side signal; inactive = no such curve, though single readings can be large or run the other way; also: potency is read from the fitted curve at half-maximal effect; % of control where 0% means no effect
Target sequence (Q99816 whole entry, looked up): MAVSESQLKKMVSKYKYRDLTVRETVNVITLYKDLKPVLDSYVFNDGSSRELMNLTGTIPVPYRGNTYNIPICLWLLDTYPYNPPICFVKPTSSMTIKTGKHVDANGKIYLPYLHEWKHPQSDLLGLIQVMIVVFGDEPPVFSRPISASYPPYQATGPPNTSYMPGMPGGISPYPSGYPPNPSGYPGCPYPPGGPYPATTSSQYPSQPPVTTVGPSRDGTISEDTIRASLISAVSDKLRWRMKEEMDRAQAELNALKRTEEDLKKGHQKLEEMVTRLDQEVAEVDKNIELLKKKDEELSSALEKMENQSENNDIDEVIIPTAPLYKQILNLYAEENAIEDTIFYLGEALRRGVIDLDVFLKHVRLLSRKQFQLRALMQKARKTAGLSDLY
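Fluorescence polarization binding of Tsg101 binding domain (10 uM final) to FITC-labeled PTAP peptide (50 nM final) in HEPES pH 7.5 buffer with NaCl, Tween 20, EDTA, TCEP. Compounds added before peptide; binding 20 min at RT.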
KCNH2 WT inh – blocks the wildtype human KCNH2 potassium channel | AID 720551 | U2OS, BacMam KCNH2, thallium flux FluxOr; hits give low values | activity change, % at 1.84 µM | Q12809 | 340,000 compounds, 0.37% hits;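 active = maximum activity change below -70%; inconclusive = maximum activity change between -70% and -50%; inactive = maximum activity change above -50%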; also: % is scaled to controls: 0 for no effect and ±100 for the full control effect
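U2OS cells were transduced with wild-type KCNH2 virus (2.03 x 10^8 / mL) for 4 h at room temperature, then cultured overnight at 37 C. Thallium flux was read with FluxOr dye. Rate constants were normalized to DMSO controls.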
KCNH2 3.1 block – KCNH2 3.1 (human) potassium channel inhibition; activity change, % (tested at about 1.8 µM); 340,000 compounds, 0.95% hits; U2OS KCNH2 3.1, thallium flux FluxOr; hits give low values; AID 720553;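 active = maximum activity change below -70%; inconclusive = maximum activity change from -70% to -50%; inactive = maximum activity change above -50%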;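 also: thallium influx rate constant from kinetic fluorescence after stimulation buffer; % is scaled to controls: 0 for no effect and ±100 for the full control effect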
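Virally transduced U2OS (3.1 isoform, 4 h infection in dark at RT) → overnight 37 C → FluxOr + Red40 in HBSS/HEPES, 45 min → stimulation buffer, 2 min kinetic read → rate constant vs DMSO controls.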
Tb PFK inh-1 – blocks T. brucei phosphofructokinase | Potency, µM (series often up to 57.5 µM), for the others: top-dose activity, negative = inhibition, hits mostly inhibitors | 330,000 compounds, 0.17% hits | T. brucei PFK, ADP-Glo luminescence;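 also: potency is read from the fitted curve at half-maximal effect; 0% = uninhibited 1x PFK enzyme wells and -100% = no-enzyme wells; nearly all actives have a fitted effect of over 60% in size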
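ADP-Glo luminescence quantified ADP after 45 min at room temperature, with 1.25 nM T. brucei PFK, 0.1 mM ATP and 0.5 mM fructose-6-phosphate in pH 8.0 TEA buffer. qHTS titrations up to 57 µM; curves classified by quality.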
TbPFK ATP – orthogonal confirmation of T. brucei phosphofructokinase inhibitors | Potency, µM (top dose mostly 57.5 µM), for inactives: at the highest dose inhibition | 1,100 compounds, 47% hits | shares compounds with Tb PFK inh-1 | AID 504636 | Tb PFK enzyme, ATP depletion, Kinase-Glo Plus luminescence; calls by dose curve; also: potency is read from the fitted curve at half-maximal effect; nearly all actives have a fitted effect of over 60% in size
Tb PFK inh-2 – T. brucei PFK enzyme inhibition, hit validation. 1,100 compounds, 41% hits. AID 504637. shares compounds with Tb PFK inh-1. purified T. brucei PFK, ADP-Glo luminescence, 45 min. Potency, µM (doses to about 57.5 µM), inactives show at the highest dose activity change, negative = inhibition, hits mostly inhibitors;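 also: potency is read from the fitted curve at half-maximal effect; plate controls were full PFK enzyme control for no effect and no enzyme control for full effect; nearly all actives have a fitted effect of over 60% in size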
The depositor's hits bear a star; i = inactive; ? = inconclusive; · = no result shown. Most compounds without a hit are left out; they make up all but 1.2% or so of the library. Unless noted, calls follow the shape of the dose curve; as a rule, active = well fitted inhibition curve with a large enough effect; inconclusive = small, poorly fitted or top-dose-only effect, or effect the other way; inactive = flat fitted curve, though single readings scatter.

SMILES	TSG101-PTAP inh	KCNH2 WT inh	KCNH2 3.1 block	Tb PFK inh-1	TbPFK ATP	Tb PFK inh-2
O=C(NCc1cccnc1)Nc1ccc([N+](=O)[O-])cc1	-1.9%	-0.2	-15.6	-12.5%	·	·
O=C(/C=C/c1ccc(Cl)cc1)NC(=S)N1C[C@H]2C[C@H](C1)c1cccc(=O)n1C2	0.4%	12.5	-3.7	3.3%	·	·
COC(=O)C1=C(c2ccc(F)cc2F)C[C@@H]2CC[C@H]1N2C(=O)N1CCC(C)CC1	-14.9%	5.8	12.1	-1.8%	·	·
COC(=O)C1=C(c2ccc(F)cc2F)C[C@@H]2CC[C@H]1N2C(=O)NCCOc1ccccc1Cl	-0.4%	-3.7	7.7	0.3%	·	·
N=Cc1c(O)n(-c2ccccc2)c(=O)n(-c2ccccc2)c1=O	-7.8%	0.2	3.7	?	·	·
Cc1[nH]c(=S)sc1Cc1ccc(Cl)c(Cl)c1	·	·	·	19µM*	26.9µM*	23.9µM*
O=S1(=O)N(Cc2ccc(F)cc2)CCCN1Cc1ccccc1Cl	-2.7%	0.2	-24.7	-1.2%	·	·
CC1=NOC(=O)/C1=C\c1ccc(-c2cccc(Cl)c2)o1	-5.7%	12.7	-2.6	21.3µM*	6.01µM*	10.7µM*
O=C(NNC(=O)c1ccncc1)Nc1ccc([N+](=O)[O-])cc1	1.0%	i	3.7	?	?	?
CCCC1CCCCC12C(=O)NC(=O)NC2=O (configuration not stated)	-1.1%	-6.5	7.9	·	·	·
COc1ccc(OC)c(/C=N/NC(=O)CCc2ccc(O)c(O)c2)c1	-2.2%	2.8	-9.7	1.69µM*	?	-29.0%
COc1cccc(C2CC3C(=O)C=CC2N3Cc2ccccc2)c1 (configuration not stated)	-3.1%	17.5	-0.5	-3.4%	·	·
Clc1ccc(COc2ccccn2)cc1Cl	3.2%	-2.9	·	16.9µM*	12µM*	26.9µM*
O=c1c2cc(Cl)cc(Cl)c2nc(CN2CCOCC2)n1-c1ccccc1F	-10.0%	-5.3	-10.7	·	·	·
O=c1[nH]c(=O)n(Cc2ccco2)c(O)c1C=NC1CCN(Cc2ccccc2)CC1	2.9%	27.4	3.2	-22.0%	·	·
CNC(=O)c1cccn(Cc2cccc(C(F)(F)F)c2)c1=O	-4.6%	-4.5	3.5	-10.0%	·	·
O=c1[nH]c(=S)n(Cc2ccco2)c(O)c1C=NCc1cccs1	-7.4%	8.2	-16.6	?	?	-13.4%
COC(=O)C1=C(c2ccc(Cl)c(C(F)(F)F)c2)C[C@@H]2CC[C@H]1N2C(=O)NCCOc1ccccc1	-4.4%	-0.7	0.9	-8.1%	·	·
CCOC(=O)NCc1ccc(Cl)c(Cl)c1	-2.4%	5.9	11.2	30.1µM*	21.3µM*	?
CCOC(=O)c1c(-c2ccc(OC)cc2)csc1/N=C/C1=C(O)CCCC1=O	2.7%	2.9	-12.7	?	-0.1%	-2.0%
C=C[C@@]12CN(C)[C@H]3[C@H]1[C@@]1(C(=O)Nc4ccccc41)C1CC2[C@@H]3CO1	-2.2%	2.7	2.3	-0.1%	·	·
Fc1ccc(NC(=S)Nc2ccccc2OC(F)F)cc1Cl	-1.2%	0.4	-12.6	?	17.6%	-27.0%
CCS(=O)(=O)Nc1cccc(C(=C2CCCCC2)c2cnc[nH]2)c1	-4.8%	-0.6	10.6	-3.4%	·	·
CN(C)CCSC1c2ccccc2CSc2ccccc21 (configuration not stated)	-3.3%	0.3	-9.6	·	·	·
C=CCNC(=S)NNC(=O)c1cccn(Cc2ccc(Cl)c(Cl)c2)c1=O	-0.7%	-2.6	-3.4	8.49µM*	8.49µM*	10.7µM*
SMILES	TSG101-PTAP inh	KCNH2 WT inh	KCNH2 3.1 block	Tb PFK inh-1	TbPFK ATP	Tb PFK inh-2
COc1cc(C(=O)OC2C[C@H]3CC[C@@H](C2)N3)ccc1O (some centres not stated)	-4.5%	-7.9	-18.9	-6.2%	·	·
Cc1ccn(-c2cc(O)c(-n3ccc(C)n3)cc2O)n1	-5.8%	2.6	3.5	?	-14.3%	?
C=C(C)C(Cc1c(OC)ccc(C(=O)/C=C/c2ccc(O)cc2)c1O)OO (configuration not stated)	1.2%	-0.4	-0.9	-4.6%	·	·
Cc1ccc(NC(=S)Nc2ccc(Cl)c(Cl)c2)c(OC(F)F)c1	-2.5%	-11.5	-4.9	5.36µM*	?	?
O=c1[nH]c(=S)n(-c2ccc(Cl)cc2)c(O)c1/C=N/N1CCOCC1	0.1%	-4.0	2.3	-3.9%	·	·
C[C@]12CC[C@H](O)CC1=CC(=O)C1C2CC[C@]2(C)C(=O)CCC12 (some centres not stated)	-1.3%	6.0	1.5	8.4%	·	·
O=C(Cc1ccc(Cl)c(Cl)c1)N/N=C/c1cccnc1	0.8%	-6.1	-0.4	12µM*	5.36µM*	12µM*
CCC(CO)(C(=O)OC1CC2CCC(C1)N2C)c1ccccc1 (configuration not stated)	-1.6%	20.0	13.4	1.3%	·	·
O=[N+]([O-])c1ccc(NCc2ccc3c(c2)OCO3)cc1	-3.1%	-11.2	13.5	6.01µM*	4.78µM*	12µM*
CCOc1cc2c(cc1OCC)-n1cccc1C(c1ccc(C(C)C)cc1)NC2 (configuration not stated)	-0.9%	5.1	-11.7	5.4%	·	·
O=[N+]([O-])c1ncccc1OCc1ccc(Cl)c(Cl)c1	-0.8%	-2.3	13.3	?	15.1µM*	16.9µM*
CCC(=O)OCCNc1cc(Sc2nc3ccccc3[nH]2)c2nonc2c1[N+](=O)[O-]	-3.3%	-16.1	-19.1	?	6.01µM*	9.53µM*
Cc1cccc(NC(=O)COc2ccc(/C=N\n3cnnc3)cc2)c1	-3.8%	-8.7	12.1	?	?	-18.4%
Cc1ccc(C(=O)NCc2ccc(Cl)c(Cl)c2)o1	-3.1%	2.7	7.2	10.7µM*	6.75µM*	23.9µM*
COc1cc(/C=N/n2cnnc2)ccc1OC(=O)N(C)C	-4.4%	4.4	5.7	-1.1%	·	·
O=C(Cc1cccc2ccccc12)Nc1cc(C(=O)O)cc(C(=O)O)c1	-0.3%	-5.7	3.4	8.49µM*	1.9µM*	?
O=c1c2ccccc2nc(CNc2ccccc2)n1-c1ccccc1	-0.8%	-8.0	10.6	-5.2%	·	·
O=C1NC(=O)C(=Cc2ccc(-c3ccc(Cl)cc3)o2)C(=O)N1	-2.0%	2.5	1.1	-6.5%	·	·
Cc1cc(C)n2c(=S)[nH]nc2n1	0.0%	1.4	-2.6	?	26.9µM*	?
Fc1ccc(CNc2ncnc3cc(Cl)ccc23)cc1	-4.5%	4.6	6.4	19µM*	?	26.9µM*
C=C1C(=O)O[C@@H]2C[C@@H](C)[C@@H]3C4OC4C(=O)[C@@]3(C)[C@@H](O)[C@H]12 (some centres not stated)	0.2%	-18.5	4.8	-4.5%	·	·
Cc1ccc(NNC(=O)Nc2ccc(Cl)cc2)nn1	-2.7%	0.3	6.7	23.9µM*	23.9µM*	?
C[N+](C)(C)CC1CCCC1=O (configuration not stated)	-2.9%	-19.3	·	·	·	·
